# Results: PubChem BioAssay (NCI)
# Values joined by “and” are separate entries in the source; they are usually repeats but may differ in a detail not shown here. Identical values can stand only once. About 79,000 compounds went through this panel and 15% of them were active in at least one assay; those are over-represented in the sample as a whole. Where a structure was tested more than once in an assay, its records may differ in their call. Active and inactive are the calls of the source. Cut-off read from the data, not from the text of the source: active = growth inhibition above about 70%; inactive = the rest.
# Experiments:
# [1] = NCI Yeast Anticancer Drug Screen. Data for the rad50 strain (AID 155);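 note: 0% = growth of vehicle-only cultures of the same strain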; details: S. cerevisiae rad50 strain growth inhibition, stronger effect = higher value
# Outline: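 Relative growth inhibition (compound vs vehicle) was measured in yeast with a defined repair-gene alteration.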
# [2] = NCI Yeast Anticancer Drug Screen. Data for the mec2-1 strain (AID 157); details: S. cerevisiae mec2-1 strain, stronger effect = higher value
# Outline: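 Cells of the genetically defined mec2-1 yeast strain are incubated with test compound. Inhibition of growth is calculated against vehicle-treated controls.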
# [3] = NCI Yeast Anticancer Drug Screen. Data for the sgs1 mgt1 strain (AID 161);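 note: 0% = growth of cultures given vehicle only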; details: S. cerevisiae sgs1 mgt1 strain, stronger effect = higher value
# Outline: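 Mutant yeast exposed to compound; growth scored against vehicle-only wells.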
# [4] = NCI Yeast Anticancer Drug Screen. Data for the cln2 rad14 strain (AID 165);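 note: 0% = growth equal to vehicle treated cultures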; details: S. cerevisiae cln2 rad14 strain, stronger effect = higher value
# Outline: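 The screen exposed genetically defined yeast (cln2 rad14) to test compounds and scored growth inhibition relative to vehicle-treated controls.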
# [5] = NCI Yeast Anticancer Drug Screen. Data for the bub3 strain (AID 167); details: S. cerevisiae bub3 mutant strain, stronger effect = higher value
# Outline: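 Screening used yeast with an engineered genetic alteration affecting cell cycle control. Compound-exposed cultures were compared with vehicle cultures, and reduced growth was taken as inhibition.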
# [6] = NCI Yeast Anticancer Drug Screen. Data for the mlh1 rad18 strain (AID 175); details: S. cerevisiae mlh1 rad18 strain growth inhibition, stronger effect = higher value
# Outline: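 Compound-treated yeast growth, normalised to vehicle controls. Strain bears defined DNA repair mutations.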
# [7] = at 5.0 µM (retest, dose inferred, filed as 0.5)
# [8] = at 50.0 µM (retest, dose inferred, filed as 5.0)
Structure (SMILES),"growth inhibition [1, 7]","growth inhibition [1, 8]",growth inhibition ([1]; at 50.0 µM),"growth inhibition [2, 7]","growth inhibition [2, 8]",growth inhibition ([2]; at 50.0 µM),"growth inhibition [3, 7]","growth inhibition [3, 8]",growth inhibition ([3]; at 50.0 µM),"growth inhibition [4, 7]","growth inhibition [4, 8]",growth inhibition ([4]; at 50.0 µM),"growth inhibition [5, 7]","growth inhibition [5, 8]",growth inhibition ([5]; at 50.0 µM),"growth inhibition [6, 7]","growth inhibition [6, 8]",growth inhibition ([6]; at 50.0 µM)
C1=C(c2ccccc2)N(CCc2ccccc2)C(c2ccccc2)=CN1Cc1ccccc1,-7% (inactive),95% (active),98.4% (active),1% (inactive),97% (active),98.5% (active),7% (inactive),97% (active),98.6% (active),2% (inactive),96% (active),98.5% (active),9% (inactive),95% (active),98.2% (active),-4% (inactive),97% (active),98.7% (active)
CCC(=O)OCOc1ccc(/C=C2\CCC(CN(C)C)C2=O)cc1 (stereo not drawn),30% (inactive),53% (inactive),93.3% (active),23% (inactive),66% (inactive),92.6% (active),40% (inactive),88% (active),92.5% (active),29% (inactive),34% (inactive),90.9% (active),36% (inactive),98% (active),84.5% (active),33% (inactive),66% (inactive),90.8% (active)
O=[N+]([O-])c1c(Br)cc(Br)c2c1Nc1c(ccc(Cl)c1Cl)S2,14% (inactive),94% (active),96.5% (active),26% (inactive),95% (active),96.7% (active),13% (inactive),95% (active),96.4% (active),20% (inactive),93% (active),94.2% (active),28% (inactive),95% (active),94.8% (active),39% (inactive),95% (active),95.3% (active)
O=C1OC(c2ccccc2)C(c2ccccc2)=C1c1ccccc1 (stereo not drawn),-21% (inactive),91% (active),-6% (inactive),-18% (inactive),92% (active),-2.8% (inactive),-3% (inactive),91% (active),7.1% (inactive),-2% (inactive),86% (active),-29% (inactive),9% (inactive),91% (active),9% (inactive),4% (inactive),90% (active),3.65% (inactive)
O=S(=O)(O)c1ccc(NN(c2c(O)ccc3ccccc23)S(=O)(=O)O)cc1,-12% (inactive),1% (inactive),18.2% (inactive),-5% (inactive),-11% (inactive),-3.1% (inactive),-16% (inactive),-12% (inactive),-19.7% (inactive),-17% (inactive),-84% (inactive),43.9% (inactive),-9% (inactive),-10% (inactive),-29.8% (inactive),-12% (inactive),-19% (inactive),15.1% (inactive)
CC(C)c1ccc(C=Nc2ccc(SSc3ccc(N=Cc4ccc(C(C)C)cc4)cc3)cc2)cc1,44% (inactive),-7% (inactive),73.7% (active),26% (inactive),1% (inactive),49.4% (inactive),57% (inactive),-5% (inactive),57.6% (inactive),5% (inactive),-13% (inactive),12.2% (inactive),13% (inactive),1% (inactive),66.9% (inactive),25% (inactive),-11% (inactive),76.4% (active)
Clc1c(C(Cl)(Cl)Cl)nsc1N1CCCCC1,17% (inactive),58% (inactive),50.6% (inactive),16% (inactive),51% (inactive),23.1% (inactive),-3% (inactive),39% (inactive),33.1% (inactive),17% (inactive),10% (inactive),28% (inactive),1% (inactive),18% (inactive),51.4% (inactive),18% (inactive),84% (active),46.7% (inactive)
O=C1C(CN(Cc2ccccc2)Cc2ccccc2)CCCC1CN(Cc1ccccc1)Cc1ccccc1 (stereo not drawn),4% (inactive),17% (inactive),90.6% (active) and -1.45% (inactive),-3% (inactive),22% (inactive),73% (active) and 25.6% (inactive),4% (inactive),46% (inactive),72.7% (active) and 21.9% (inactive),-20% (inactive),7% (inactive),23.6% (inactive) and 67.8% (inactive),-16% (inactive),47% (inactive),83.2% (active) and 21.4% (inactive),-3% (inactive),58% (inactive),80.8% (active) and 14.2% (inactive)
CCOC(CN=c1nc(N(C)C)ss1)OCC,1% (inactive),-20% (inactive),2.75% (inactive),-9% (inactive),-12% (inactive),-8% (inactive),11% (inactive),-19% (inactive),-3.95% (inactive),-22% (inactive),-24% (inactive),7.85% (inactive),-1% (inactive),-9% (inactive),43.4% (inactive),-5% (inactive),-7% (inactive),-15.3% (inactive)
C=C(C)C(=O)Oc1ccc(N=Nc2ccccc2)ccc1=O,2% (inactive),89% (active),95.3% (active),5% (inactive),93% (active),81% (active),6% (inactive),93% (active),93% (active),4% (inactive),77% (active),59.9% (inactive),-2% (inactive),86% (active),81.8% (active),12% (inactive),96% (active),94.5% (active)
COc1ccc(COc2ccc(C(=O)CCN3CCOCC3)cc2)cc1,47% (inactive),62% (inactive),96.8% (active),38% (inactive),80% (active),96.5% (active),61% (inactive),87% (active),97% (active),40% (inactive),46% (inactive),93.8% (active),51% (inactive),80% (active),97.4% (active),51% (inactive),77% (active),96.8% (active)
O=c1[nH]c(=O)n(C2OC(CO)C(O)C2O)cc1F (stereo not drawn),21% (inactive) and 30% (inactive),96% (active) and 95% (active),96.2% (active) and 93% (active),42% (inactive) and 39% (inactive),99% (active),97.3% (active) and 97.8% (active),65% (inactive) and 80% (active),98% (active),97.8% (active) and 96.1% (active),15% (inactive) and 24% (inactive),96% (active) and 98% (active),90.5% (active) and 92.2% (active),5% (inactive) and -1% (inactive),98% (active) and 97% (active),96.3% (active) and 90.2% (active),24% (inactive) and 6% (inactive),97% (active) and 96% (active),94.8% (active) and 92.2% (active)
CCOP(=O)(OCC)C(C)(CC)NC(=O)C(C(F)(F)F)C(F)(F)F (stereo not drawn),21% (inactive),21% (inactive),-5.45% (inactive) and 2.5% (inactive),23% (inactive),13% (inactive),-14.8% (inactive) and 4% (inactive),16% (inactive),13% (inactive),-8.75% (inactive) and -2.6% (inactive),18% (inactive),24% (inactive),5.65% (inactive) and -1.65% (inactive),20% (inactive),19% (inactive),-4.95% (inactive) and -8.05% (inactive),23% (inactive),18% (inactive),8.65% (inactive) and -16.8% (inactive)
O=C1OC2=C(c3ccccc3)CCCC2C1=O (stereo not drawn),-1% (inactive),88% (active),83% (active) and -7.3% (inactive),3% (inactive),89% (active),78.5% (active) and 4.7% (inactive),1% (inactive),69% (inactive),93.8% (active) and -3.3% (inactive),-3% (inactive),94% (active),92.5% (active) and 0.1% (inactive),0% (inactive),93% (active),85.4% (active) and -6.2% (inactive),0% (inactive),93% (active),91.7% (active) and 3.8% (inactive)
CCCCCCCCCCCCCCCCOP(=O)(O)OP(=O)(O)OCC1OC(n2ccc(N)nc2=O)C(O)C1O (stereo not drawn),97% (active),97% (active),-2% (inactive) and 81.4% (active),98% (active),98% (active),-2.65% (inactive) and 89.8% (active),98% (active),98% (active),55% (inactive) and 87.5% (active),92% (active),90% (active),9.5% (inactive) and 84.7% (active),98% (active),98% (active),-9.4% (inactive) and 84.5% (active),94% (active),95% (active),33% (inactive) and 90.5% (active)
CC(C)(c1ccc(O)cc1)c1ccc(O)cc1,5% (inactive),59% (inactive) and 83% (active),69.5% (inactive) and 77.6% (active),10% (inactive) and 3% (inactive),34% (inactive) and 51% (inactive),58.6% (inactive) and 81.8% (active),-3% (inactive) and 4% (inactive),75% (active) and 51% (inactive),78.1% (active) and 64.6% (inactive),9% (inactive) and 16% (inactive),39% (inactive) and 78% (active),50.4% (inactive) and 71.2% (active),30% (inactive) and 5% (inactive),45% (inactive) and 64% (inactive),59.7% (inactive) and 81.1% (active),6% (inactive) and 4% (inactive),64% (inactive) and 68% (inactive),76.6% (active) and 87.7% (active)
